Bioassay records deposited in PubChem BioAssay by University of Kansas High Throughput Screening Laboratory.
mHTT CaM bind: inhibitors of human mutant huntingtin-calmodulin interaction. P42858. AlphaScreen His-mHTT/GST-CaM binding, luminescence. inhibition, % at 15 µM. 190,000 compounds, 3.6% hits. AID 1671202
Pf apPOL block: Pf-apPOL DNA polymerase inhibition; Recombinant Pf-apPOL, molecular beacon fluorescence, 1.5 h; inhibition, % at 10 µM; 210,000 compounds, 0.25% hits
Each line names hits and unclear results; the compound was inactive in the other large screens. Hits are enriched below; roughly 3.5% of the tested compounds scored in any of these assays. Cut-off read from the data, not from the text of the source: active = inhibition above about 50%; inactive = the rest.

COc1ccc(C(=O)NC(Nc2ccc(Br)cc2)C(Cl)(Cl)Cl)cc1 (centres undefined)	none
CC(C)NC(=O)CN1CCN(Cc2ccc3c(c2)OCO3)CC1	none
O=C(CN1CCN(C(=O)Nc2ccc(F)cc2)CC1=O)N1CCCCCC1	none
CC(C)N(Cc1c[nH]c2ccccc12)C(=O)Nc1ccc(Cl)c(Cl)c1	mHTT CaM bind 68
COc1ccc(-n2c(SCC(=O)NC3CCCCC3)nc3n[nH]c(C)c3c2=N)cc1	mHTT CaM bind 79
CC(C)CCNS(=O)(=O)c1ccc(F)c(C(=O)O)c1F	none
CC(=O)c1ccc(NC(=O)CN(C)S(=O)(=O)c2ccc3[nH]c4c(c3c2)CCCC4)cc1	none
O=C(CCC(=O)N1CC2CCCN2c2ccccc21)NCCN1CCCCCC1 (centres undefined)	none
COc1ccc(C(=O)Nc2nnc(C3CC(=O)N(c4ccc(F)cc4)C3)o2)cc1OC (centres undefined)	mHTT CaM bind 54.2
COc1ccccc1CNc1ccc2c(c1)ncn2-c1ccccc1	mHTT CaM bind 69.0
CC1(C)CC(=O)C2=C(C1)OC(N)=C(C#N)C2c1ccc(Br)cc1 (centres undefined)	none
CCn1cnc2sc(C)c(C(=O)Nc3ccccc3C(F)(F)F)c2c1=O	none
CCc1cc(C2CCCN2C(=O)Nc2ccccc2Br)on1 (centres undefined)	none
CSc1ccc(/C=c2\sc3nc(=O)c(C)nn3c2=O)cc1	none
Cc1nc2c(C(=O)NCC3CCCO3)cnn2c(C)c1Cc1cccc(Br)c1 (centres undefined)	mHTT CaM bind 96
COc1cc(C=Nc2ccc(Nc3ccccc3)cc2)cc(OC)c1OC	mHTT CaM bind 76.0
CC(C)(C)NC(=O)C1C(=O)CNC23CCCCC2C1c1ccccc1O3 (centres undefined)	none
Cc1ccc(CNC(=O)c2nc(-c3ccncc3)cs2)cc1	none
O[C@H]1C[C@H](c2ccc(Cl)cc2)N(Cc2cccs2)C[C@@H]1n1cc(-c2ccc(F)cc2)nn1	mHTT CaM bind 100.3
COC(=O)Oc1c(Cl)cc2oc(=O)sc2c1Br	mHTT CaM bind 93.0
CC(=O)Nc1ccc(/C=C2\OC(=O)c3c2cc(C)[nH]c3=O)cc1	none
CCCCNc1nnnc2c1sc1nc(N3CCOCC3)c3c(c12)CCCC3	none
COc1ccc2c(c1)N1CCN(c3ccccc3OC)CC1C(C(=O)NC1CC1)C2 (centres undefined)	mHTT CaM bind 59
CCN(CC)S(=O)(=O)c1csc(C(=O)Nc2ccccc2[N+](=O)[O-])c1	none
O=C(NCc1ccccc1Cl)C1CCCN(c2nccnc2Oc2ccccc2)C1 (centres undefined)	none
Cc1nc(C)c(-c2nnc(NC(=O)CCS(=O)(=O)c3ccccc3)o2)s1	none
CN(C)c1ccc(C(=O)N2CCCC(c3ccnc(Nc4ccccc4F)n3)C2)cc1 (centres undefined)	mHTT CaM bind 60.2
Brc1ccc(-n2nnnc2C=CNCc2ccccc2)cc1	none (no result: mHTT CaM bind)
COC(CNC(=O)c1cnn2c(C)c(Cc3cccc(Cl)c3)c(C)nc12)OC	mHTT CaM bind 61
CCN(CC)CCC(c1ccc(N(C)C)cc1)c1c(OC)cc(OC)c2c1OC(=O)CC2c1ccc(OC)cc1 (centres undefined)	mHTT CaM bind 98
CC(=O)c1ccc(NC(=O)CSc2nccc(-c3ccc(C)c(C)c3)n2)cc1	none
Cc1cc2n(n1)CCCN2C(=O)CCC(=O)N1CCN(c2cc(Cl)ccc2C)CC1	mHTT CaM bind 87.2
CCOc1cc(/C=C2/SC(=Nc3ccccc3Cl)NC2=O)ccc1O	mHTT CaM bind 53.0
Cc1ccc(C2C3=C(CC(c4ccco4)CC3=O)NC3=C2C(=O)c2ccccc23)cc1 (centres undefined)	none
Cc1cccc(NC(=O)N2CC3CCCN3c3ccccc32)c1 (centres undefined)	mHTT CaM bind 74
Cc1cccc(NC(=O)C2CC(=O)N(CCc3c[nH]c4ccc(Cl)cc34)C2)c1 (centres undefined)	mHTT CaM bind 81.6
Cc1cc(OCC(=O)NC(C)C)ccc1Cl	mHTT CaM bind 90.5
COc1ccc(C2(C)NC(=O)N(CC(=O)N3CCc4ccccc43)C2=O)cc1 (centres undefined)	none
O=C(COc1cccc2c1CCN(Cc1ccc(Cl)cc1)C2=O)NCc1ccco1	mHTT CaM bind 69.8
Nc1nc(N2CCN(c3ccccc3F)CC2)ncc1[N+](=O)[O-]	none
O=C(CSc1ccccn1)c1ccc2c(c1)OCO2	none
COc1ccc(OC)c(N2CCN(Cc3ccccc3F)C(C)C2=O)c1 (centres undefined)	none
Cc1ccccc1-n1nc2c(c1NC(=O)/C=C/c1ccccc1)CS(=O)(=O)C2	none
COc1ccc(-c2ccc(C=C3C(=O)OC(c4ccccc4)OC3=O)o2)c([N+](=O)[O-])c1 (centres undefined)	none
COc1ccc(S(=O)(=O)N=C2NC(=O)/C(=C\c3ccc(OC)c(OC)c3)S2)cc1	none
Cc1ccc2ccc(C(Nc3ccccn3)c3ccccc3C)c(O)c2n1 (centres undefined)	mHTT CaM bind 68
Cc1ccnc(Nc2ccc(N3CCN(C(=O)C4CCCC4)CC3)nn2)c1	mHTT CaM bind 54.7
CCOc1ccc(N2C(=O)c3ccccc3CC2(C)C(=O)NCc2ccc(OC)cc2)cc1 (centres undefined)	none
Cc1ccc(N2CCN(c3ccc(N4C(=O)COCC4=O)cc3[N+](=O)[O-])CC2C)cc1 (centres undefined)	none
CCOc1ccc2c(=O)c(-c3ccccc3OC)coc2c1	none
O=C(Nc1ccc(Cl)c(Cl)c1)c1cc(S(=O)(=O)NC2CCCCC2)ccc1F	mHTT CaM bind 78.0
COCCNC(=O)c1cnn2c(C)c(Cc3cc(C)ccc3C)c(C)nc12	none
Cc1cccc(C)c1NC(=O)CN1C(=O)c2ccc([N+](=O)[O-])cc2C1=O	none
Cn1c(=O)c(NCCCN2CCCc3ccccc32)nc2ccncc21	mHTT CaM bind 60
OCCOC1CCCc2oc(-c3ccccc3)c(C#CC3(O)CCCCC3)c21 (centres undefined)	none
Oc1ccccc1C=Nc1ccc(O)c(-c2nc3ccccc3s2)c1	none
CC(C)n1cnc2ccc(-c3noc(Cc4c[nH]c5ccccc45)n3)cc21	mHTT CaM bind 100.3
CC1(C)C(C=C(Cl)Cl)C1C(=O)Nc1ccc(Br)cc1 (centres undefined)	mHTT CaM bind 53
COc1ccc(OCc2ccccc2)c(C=O)c1	none
CCN(CC)CCC(c1ccc(OC)cc1)c1c(OC)cc(OC)c2c(C)cc(=O)oc12 (centres undefined)	none
CCCCCCN1C[C@H](O)[C@@H](n2cc(-c3ccc(F)cc3)nn2)C[C@@H]1c1ccccc1	none
Oc1ccc(C=Nc2ccc(-c3ccccc3)cc2)cc1	none
Cc1nn(-c2nc3ccccc3[nH]2)c2c1C(=O)CC(c1ccccc1)C2 (centres undefined)	none
COCCN1COc2ccc3c(c2C1)OC(=Cc1ccc(OC)c(OC)c1)C3=O	none
COc1ccc(C2CC(c3ccccc3Cl)Nc3nc(N)nn32)cc1OC (centres undefined)	none
Cc1cc(=O)oc(C)c1C(=O)NCc1ccccn1	mHTT CaM bind 57
CC(=O)c1cccc(N=c2oc3c(C)ncc(CO)c3cc2C(N)=O)c1	none
COc1ccc(OC)c(NC(=O)c2c(NC(=O)CN3CCCC(C)C3)sc3c2CCC3)c1 (centres undefined)	none
CC1CCN(S(=O)(=O)N2CCCC(C(=O)NC3CCCC3)C2)CC1 (centres undefined)	none
